Experimental data published in PubChem BioAssay (EPA / NIEHS).
Records with an inconclusive call do not appear. The source made the active and inactive calls. How the source made its calls, unless noted: active means hit-call score of the fitted dose curve at least 0.9, where 1 is the maximum; inconclusive means response in the unintended direction; inactive means score below 0.9.

Experiments:
[1] = target: Retinoic acid receptor alpha (Homo sapiens) (UniProt P10276); experiment: ATG_DR5_RAR_CIS: Attagene CIS-FACTORIAL HepG2 Assay for human Retinoic Acid Receptor Alpha (RARE), DR5 submotif (AID 2282934; active means hit-call score of the fitted dose curve at least 0.9, where 1 is the maximum; inactive means score below 0.9); conditions: HepG2 Attagene cis-factorial RARE DR5 reporter, mRNA; actives raise or lower the signal
Chain of Retinoic acid receptor alpha (Homo sapiens) (P10276 whole entry, looked up): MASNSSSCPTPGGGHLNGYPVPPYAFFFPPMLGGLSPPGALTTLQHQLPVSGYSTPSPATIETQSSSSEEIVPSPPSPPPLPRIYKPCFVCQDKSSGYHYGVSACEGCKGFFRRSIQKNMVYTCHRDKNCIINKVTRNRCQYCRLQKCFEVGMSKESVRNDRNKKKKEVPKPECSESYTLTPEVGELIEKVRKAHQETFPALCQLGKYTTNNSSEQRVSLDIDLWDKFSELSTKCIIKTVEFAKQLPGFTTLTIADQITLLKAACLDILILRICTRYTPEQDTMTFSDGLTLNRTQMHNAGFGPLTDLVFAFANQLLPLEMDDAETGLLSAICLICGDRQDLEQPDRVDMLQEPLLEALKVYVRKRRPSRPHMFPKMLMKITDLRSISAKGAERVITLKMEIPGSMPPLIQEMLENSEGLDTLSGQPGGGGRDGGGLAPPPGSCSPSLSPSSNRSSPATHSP
Method in brief: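 HepG2, transient cis-reporter transfection, 24 h exposure. mRNA readout: RT-PCR, FAM label, HpaI cut, capillary electrophoresis. DMSO baseline, gain/loss fitting.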

[2] = target: Hepatocyte nuclear factor 3-beta (Homo sapiens) (UniProt Q9Y261); experiment: ATG_FoxA2_CIS: Attagene CIS-FACTORIAL HepG2 Assay for human Forkhead box A2 (FOXA2) (AID 2282942; active means hit-call score of the fitted dose curve at least 0.9, where 1 is the maximum; inactive means score below 0.9); conditions: HepG2 cis-reporter transcription factor activity, 24 h; actives raise or lower the signal
Chain of Hepatocyte nuclear factor 3-beta (Homo sapiens) (Q9Y261 whole entry, looked up): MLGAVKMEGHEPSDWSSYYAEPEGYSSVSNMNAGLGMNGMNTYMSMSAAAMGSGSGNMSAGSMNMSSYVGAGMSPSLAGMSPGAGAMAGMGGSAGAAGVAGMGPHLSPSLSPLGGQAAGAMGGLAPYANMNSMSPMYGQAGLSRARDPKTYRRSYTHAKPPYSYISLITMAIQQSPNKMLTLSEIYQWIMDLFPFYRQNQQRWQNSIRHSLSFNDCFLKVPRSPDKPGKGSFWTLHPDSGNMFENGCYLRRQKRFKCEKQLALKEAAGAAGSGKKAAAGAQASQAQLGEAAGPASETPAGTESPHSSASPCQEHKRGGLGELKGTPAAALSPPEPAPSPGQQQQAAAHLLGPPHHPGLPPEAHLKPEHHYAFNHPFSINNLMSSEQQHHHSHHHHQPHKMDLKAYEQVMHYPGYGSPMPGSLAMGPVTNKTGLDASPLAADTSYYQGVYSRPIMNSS
Method in brief: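 Cells: HepG2, transient multiplex reporter transfection. Exposure 24 h. Detection: reporter-specific RT-PCR, fluorescent labelling, restriction digest, capillary electrophoresis. Analysis: bidirectional curve fit, DMSO as negative control.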

[3] = ATG_M_32_CIS: Attagene CIS-FACTORIAL HepG2 Assay for M32 Transcription Factor (Internal Marker) (AID 2282949; active means hit-call score of the fitted dose curve at least 0.9, where 1 is the maximum; inactive means score below 0.9;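 further: background control marker of the multiplexed CIS panel rather than a real target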); conditions: HepG2 Attagene cis-factorial M32 reporter, mRNA; actives raise or lower the signal
Method in brief: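 HepG2 cells transiently transfected with multiplexed cis-regulated reporter units, dosed 24 h. Reporter mRNA quantified by RT-PCR, 6-FAM labelling, HpaI digestion and capillary electrophoresis; bidirectional fit vs DMSO.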

[4] = ATG_PBREM_CIS: Attagene CIS-FACTORIAL HepG2 Assay for human Phenobarbital-responsive Enhancer Module (PBREM) (AID 2282955; active means hit-call score of the fitted dose curve at least 0.9, where 1 is the maximum; inactive means score below 0.9); conditions: HepG2 PBREM cis-reporter, Attagene multiplexed transcription; actives raise or lower the signal
Method in brief: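 HepG2, transient MRTU transfection, 24 h dosing; RNA → oligo(dT) RT → PCR → 6-FAM extension → HpaI → CE. Bidirectional fit vs DMSO.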

[5] = ATG_PXRE_CIS: Attagene CIS-FACTORIAL HepG2 Assay for human Pregnane X Receptor Element (PXRE) (AID 2282957; active means hit-call score of the fitted dose curve at least 0.9, where 1 is the maximum; inactive means score below 0.9); conditions: HepG2 Attagene CIS-FACTORIAL PXRE reporter, mRNA; actives raise or lower the signal
Method in brief: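 Cis-element reporter mRNA in human hepatoma HepG2 cells is measured 24 h post-dosing by RT-PCR, primer-extension labeling and capillary electrophoresis; gain or loss of signal is fitted relative to DMSO.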

[6] = ATG_RORE_CIS: Attagene CIS-FACTORIAL HepG2 Assay for human RAR-related Orphan Receptor Element (RORE) (AID 2282959; active means hit-call score of the fitted dose curve at least 0.9, where 1 is the maximum; inactive means score below 0.9); conditions: HepG2 Attagene cis-factorial RORE reporter, mRNA; actives raise or lower the signal
Method in brief: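 Multiplexed reporter assay measuring mRNA induction from a cis promoter element in transiently transfected HepG2 cells after 24 h treatment. Detection via RT-PCR and capillary electrophoresis fluorescence; DMSO serves as baseline.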

[7] = target: Hepatocyte nuclear factor 4-alpha (Homo sapiens) (UniProt P41235); experiment: ATG_HNF4a_TRANS: Attagene TRANS-FACTORIAL HepG2 Assay for human Hepatocyte Nuclear Factor 4 alpha (HNF4a) (AID 2282982); conditions: HepG2 HNF4a transactivation reporter, mRNA readout
Chain of Hepatocyte nuclear factor 4-alpha (Homo sapiens) (P41235 whole entry, looked up, the tested form may be a part): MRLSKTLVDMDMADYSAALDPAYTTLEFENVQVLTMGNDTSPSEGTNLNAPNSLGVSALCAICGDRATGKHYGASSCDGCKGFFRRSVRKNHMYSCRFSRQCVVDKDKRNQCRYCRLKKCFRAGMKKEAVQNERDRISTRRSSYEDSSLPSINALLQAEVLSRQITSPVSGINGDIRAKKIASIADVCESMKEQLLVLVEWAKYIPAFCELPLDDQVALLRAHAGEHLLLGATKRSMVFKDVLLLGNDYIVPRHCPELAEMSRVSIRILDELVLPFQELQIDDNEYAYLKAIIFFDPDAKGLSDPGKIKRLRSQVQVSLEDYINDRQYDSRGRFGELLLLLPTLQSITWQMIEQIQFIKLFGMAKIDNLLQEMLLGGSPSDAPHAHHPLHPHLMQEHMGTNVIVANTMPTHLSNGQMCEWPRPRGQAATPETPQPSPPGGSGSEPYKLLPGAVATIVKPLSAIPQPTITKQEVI
Method in brief: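 Readout is fluorescent reporter-transcript fragments resolved by capillary electrophoresis after RT-PCR from HepG2 cells dosed for 24 h. Cells carried transfected GAL4-UAS reporter constructs measuring exogenous NR-GAL4 chimera activity; DMSO served as baseline.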

[8] = target: human Peroxisome Proliferator-activated Receptor alpha (PPARa), PPARA (gene 5465) (UniProt Q07869); experiment: ATG_PPARa_TRANS: Attagene TRANS-FACTORIAL HepG2 Assay for human Peroxisome Proliferator-activated Receptor alpha (PPARa) (AID 2283001)
Chain of human Peroxisome Proliferator-activated Receptor alpha (PPARa), PPARA (gene 5465) (Q07869 whole entry, looked up, the tested form may be a part): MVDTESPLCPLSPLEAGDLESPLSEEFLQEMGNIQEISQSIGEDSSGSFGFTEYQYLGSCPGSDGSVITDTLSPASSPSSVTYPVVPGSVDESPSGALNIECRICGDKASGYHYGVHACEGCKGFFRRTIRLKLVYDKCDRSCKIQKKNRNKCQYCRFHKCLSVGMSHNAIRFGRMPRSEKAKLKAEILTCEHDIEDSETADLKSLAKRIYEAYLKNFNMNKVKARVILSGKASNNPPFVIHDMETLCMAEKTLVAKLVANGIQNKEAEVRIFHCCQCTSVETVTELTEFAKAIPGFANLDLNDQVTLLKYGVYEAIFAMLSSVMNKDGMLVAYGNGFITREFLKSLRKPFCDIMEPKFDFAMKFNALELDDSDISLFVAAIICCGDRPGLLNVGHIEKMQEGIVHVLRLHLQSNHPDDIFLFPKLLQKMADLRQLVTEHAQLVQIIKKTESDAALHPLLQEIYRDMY
Method in brief: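 Read-out is fluorescence of reporter cDNA fragments resolved by capillary electrophoresis after RT-PCR. Human HepG2 liver cells carried transfected PPARa-Gal4 chimera and GAL4-UAS reporter units, treated 24 h; activity scored as increase over DMSO.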

[9] = target: Retinoic acid receptor RXR-alpha (Homo sapiens) (UniProt P19793); experiment: ATG_RXRa_TRANS: Attagene TRANS-FACTORIAL HepG2 Assay for human Retinoid X Receptor alpha (RXRa) (AID 2283012)
Chain of Retinoic acid receptor RXR-alpha (Homo sapiens) (P19793 whole entry, looked up, the tested form may be a part): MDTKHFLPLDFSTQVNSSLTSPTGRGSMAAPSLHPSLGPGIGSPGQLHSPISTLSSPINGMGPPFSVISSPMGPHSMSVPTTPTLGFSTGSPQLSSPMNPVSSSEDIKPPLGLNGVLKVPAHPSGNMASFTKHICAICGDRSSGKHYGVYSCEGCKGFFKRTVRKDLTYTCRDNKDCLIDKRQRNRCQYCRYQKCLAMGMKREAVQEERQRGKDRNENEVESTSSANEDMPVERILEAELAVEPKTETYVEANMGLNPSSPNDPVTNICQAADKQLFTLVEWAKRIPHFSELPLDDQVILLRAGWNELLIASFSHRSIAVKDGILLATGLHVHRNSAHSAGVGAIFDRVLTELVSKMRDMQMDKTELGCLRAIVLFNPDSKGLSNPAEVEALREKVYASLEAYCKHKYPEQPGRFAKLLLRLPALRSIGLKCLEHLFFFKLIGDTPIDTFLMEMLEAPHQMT
Method in brief: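 HepG2 cells transiently transfected with GAL4-UAS reporter units and chimeric RXRa-Gal4 protein, treated 24 h. Reporter mRNA measured by RT-PCR, fluorescent labelling, HpaI digestion and capillary electrophoresis. Induction fitted against DMSO.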

[10] = TOX21_p53_BLA_p2_viability: Viability Assessment in the Tox21 HCT-116 p53 Agonism Beta-lactamase Assay, Phase 2 (AID 2283591);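 further: compound exposure lasted 16 h at 37 °C; actives lower the ATP signal meaning cytotoxicity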
Method in brief: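 Cytotoxicity readout: CellTiter-Glo ATP luminescence, 30 min at room temperature, after the beta-lactamase read. Cells were HCT116 exposed 16 h at 37C to compounds pin-transferred at 217-fold dilution from DMSO stocks.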

[11] = target: Cellular tumor antigen p53 (Homo sapiens) (UniProt P04637); experiment: TOX21_p53_BLA_p2_ratio: Tox21 HCT-116 p53 Agonism Beta-lactamase Assay, Ratio, Phase 2 (AID 2283592)
Chain of Cellular tumor antigen p53 (Homo sapiens) (P04637 whole entry, looked up): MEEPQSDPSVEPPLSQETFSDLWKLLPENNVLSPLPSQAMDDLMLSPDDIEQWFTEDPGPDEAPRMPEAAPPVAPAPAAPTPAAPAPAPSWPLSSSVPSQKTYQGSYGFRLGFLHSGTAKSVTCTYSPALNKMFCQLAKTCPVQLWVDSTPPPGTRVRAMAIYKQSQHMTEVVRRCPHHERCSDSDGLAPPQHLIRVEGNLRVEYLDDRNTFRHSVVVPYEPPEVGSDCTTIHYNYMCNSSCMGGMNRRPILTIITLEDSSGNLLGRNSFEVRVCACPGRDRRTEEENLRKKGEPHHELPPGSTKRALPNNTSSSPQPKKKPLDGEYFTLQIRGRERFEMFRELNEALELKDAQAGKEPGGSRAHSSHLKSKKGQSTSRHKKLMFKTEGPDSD
Method in brief: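 In this cell-based reporter format, HCT116 cells were dosed with chemicals delivered from DMSO by 217-fold dilution and incubated 16 h at 37C. Emission at 460 and 530 nm after 2 h CCF4-AM loading provided the ratio, fitted upward versus DMSO.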

[12] = TOX21_p53_BLA_p3_viability: Viability Assessment in the Tox21 HCT-116 p53 Agonism Beta-lactamase Assay, Phase 3 (AID 2283593);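 further: cells exposed to compound for 16 h before reading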
Method in brief: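 Cellular ATP was quantified by CellTiter-Glo luminescence, read after 30 min at room temperature. Beforehand, HCT116 cells (4000/well) received compound 5 h post-seeding, 217-fold diluted from DMSO, then incubated 16 h at 37C.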

[13] = target: Cellular tumor antigen p53 (Homo sapiens) (UniProt P04637); experiment: TOX21_p53_BLA_p3_ratio: Tox21 HCT-116 p53 Agonism Beta-lactamase Assay, Ratio, Phase 3 (AID 2283596)
Method in brief: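 HCT116 p53-bla cells (4000/well) given compound in DMSO (217-fold dilution) after 5 h, incubated 16 h at 37C. CCF4-AM substrate 2 h at room temperature; 460/530 nm emission ratio, gain fitted against DMSO.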

[14] = TOX21_p53_BLA_p5_viability: Viability Assessment in the Tox21 HCT-116 p53 Agonism Beta-lactamase Assay, Phase 5 (AID 2283600)
Method in brief: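 Compounds, pinned from DMSO at 217-fold dilution, were left on the cells for 16 h. The viability endpoint was ATP content measured by CellTiter-Glo luminescence, where falling signal reflects cytotoxicity.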

[15] = target: Cellular tumor antigen p53 (Homo sapiens) (UniProt P04637); experiment: TOX21_p53_BLA_p4_ratio: Tox21 HCT-116 p53 Agonism Beta-lactamase Assay, Ratio, Phase 4 (AID 2283601)
Method in brief: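 Signal is the blue/green (460nm/530nm) ratio of cleaved versus uncleaved CCF4-AM substrate, read after 2 h substrate loading. Cells were HCT116 carrying the p53-responsive beta-lactamase reporter, dosed 16 h at 37C, 5% CO2; CellTiter-Glo measured in parallel.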

[16] = ATG_M_19_CIS: Attagene CIS-FACTORIAL HepG2 Assay for M19 Transcription Factor (Internal Marker) (AID 2282939; active means hit-call score of the fitted dose curve at least 0.9, where 1 is the maximum; inactive means score below 0.9); conditions: HepG2 Attagene CIS-FACTORIAL M19 internal marker reporter; actives raise or lower the signal
Method in brief: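 HepG2 cells transiently transfected with cis-regulated multiplexed reporter units, dosed 24 h. Reporter mRNA quantified by RT-PCR and capillary electrophoresis; internal background marker fitted bidirectionally versus DMSO.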

[17] = target: human Retinoid X Receptor beta (RXRb), RXRB (gene 6257) (UniProt P28702); experiment: ATG_RXRb_TRANS: Attagene TRANS-FACTORIAL HepG2 Assay for human Retinoid X Receptor beta (RXRb) (AID 2283013)
Chain of human Retinoid X Receptor beta (RXRb), RXRB (gene 6257) (P28702 whole entry, looked up, the tested form may be a part): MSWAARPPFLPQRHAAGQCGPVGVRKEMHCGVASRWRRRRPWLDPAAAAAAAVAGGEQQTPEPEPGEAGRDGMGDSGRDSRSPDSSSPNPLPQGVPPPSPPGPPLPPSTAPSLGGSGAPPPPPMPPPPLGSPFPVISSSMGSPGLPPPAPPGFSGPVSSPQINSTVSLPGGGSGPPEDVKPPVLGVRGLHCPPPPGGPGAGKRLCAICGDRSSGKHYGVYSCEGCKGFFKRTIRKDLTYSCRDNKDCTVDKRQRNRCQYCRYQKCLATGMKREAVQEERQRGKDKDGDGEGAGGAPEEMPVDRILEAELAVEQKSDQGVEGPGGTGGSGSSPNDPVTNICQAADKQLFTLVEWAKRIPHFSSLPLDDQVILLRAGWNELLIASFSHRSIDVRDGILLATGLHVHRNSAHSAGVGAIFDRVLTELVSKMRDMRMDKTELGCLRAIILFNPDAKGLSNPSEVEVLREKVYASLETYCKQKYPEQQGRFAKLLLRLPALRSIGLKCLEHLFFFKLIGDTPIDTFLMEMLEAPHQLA
Method in brief: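 HepG2 cells were transiently transfected with multiplexed GAL4-UAS reporters and a chimeric RXRb-Gal4 construct, then exposed for 24 h. Reporter mRNA was quantified by RT-PCR, FAM labeling, HpaI digestion and capillary electrophoresis; gain of signal was scored against DMSO.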

[18] = target: Cellular tumor antigen p53 (Homo sapiens) (UniProt P04637); experiment: TOX21_p53_BLA_p5_ratio: Tox21 HCT-116 p53 Agonism Beta-lactamase Assay, Ratio, Phase 5 (AID 2283599)
Method in brief: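 Beta-lactamase reporter ratio (blue 460 nm over green 530 nm, 405 nm excitation) after 2 h CCF4-AM loading, in HCT-116 cells exposed 16 h at 37 C to compounds pinned at 217-fold dilution. Increases relative to DMSO baseline scored.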

[19] = ATG_Sox_CIS: Attagene CIS-FACTORIAL HepG2 Assay for human SRY-box transcription factor (SOX) (AID 2282960; active means hit-call score of the fitted dose curve at least 0.9, where 1 is the maximum; inactive means score below 0.9); conditions: HepG2 Attagene cis-factorial SOX reporter, mRNA; actives raise or lower the signal
Method in brief: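 Cells were transfected with reporter constructs under cis-regulatory promoters, then exposed to chemicals for 24 h. Reporter transcripts were quantified by fluorescence after RT-PCR and capillary electrophoresis; activity was fitted in both directions against DMSO.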

[20] = ATG_M_32_TRANS: Attagene TRANS-FACTORIAL HepG2 Assay for M32 Transcription Factor (Internal Marker) (AID 2282984); conditions: HepG2 Attagene TRANS M32 internal marker reporter;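 further: transcript level of a background control reporter unit measured by RT-PCR and capillary electrophoresis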
Method in brief: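 Measures reporter mRNA induction in human HepG2 liver cells after 24 h chemical treatment. Transcripts from transiently transfected GAL4-UAS reporter units are amplified, fluorescently labelled and sized by capillary electrophoresis; gain of signal relative to DMSO.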

Measured: AC50

Cc1cc2nc3c(=O)[nH]c(=O)nc-3n(C[C@H](O)[C@H](O)[C@H](O)CO)c2cc1C
active: [5] 47.2 µM
not listed: [16] | [17] | [18] | [19] | [20]
inactive: all other assays above

C=CCOC(=O)C(=C)C
not listed: [2] | [3] | [9] | [10] | [14] | [19] | [20]
inactive: all other assays above

Clc1ccc(Sc2cc(Cl)c(Cl)cc2Cl)cc1
active: [5] 5.97 µM | [17] 7.54 µM
not listed: [3] | [6] | [8] | [10] | [18] | [20]
inactive: all other assays above

C=C(C)C(=O)OCCCCCC
active: [5] 26.5 µM
not listed: [4] | [6] | [12] | [13] | [17]
inactive: all other assays above

CN(C)Cc1cc(C(C)(C)C)c(O)c(C(C)(C)C)c1
active: [5] 3.41 µM | [9] 22.9 µM | [17] 1.67 µM
not listed: [4] | [7] | [8] | [11] | [15] | [18]
inactive: all other assays above

CCC(C)(CCC(C)C)C(=O)O (stereo unspecified)
inactive: [1] | [2] | [3] | [5] | [6] | [19] | [7] | [20] | [8]

CCCOCCC
not listed: [6] | [9] | [13] | [14] | [20]
inactive: all other assays above

CCCC(=O)OC/C=C(\C)CCC=C(C)C
active: [5] 22.7 µM
inactive: [1] | [16] | [3] | [4] | [7] | [20] | [8] | [9] | [17]

CC(C)=CCOC(=O)c1ccccc1
not listed: [4] | [7] | [8] | [13]
inactive: all other assays above
